# Inconclusive results are not listed. Calls of active or inactive are those of the source. How the source made its calls, unless noted: active means hit-call score of the fitted dose curve at least 0.9, where 1 is the maximum; inconclusive means response in the unintended direction; inactive means score below 0.9.
# Experiments:
# [1] = ATG_TCF_b_cat_CIS: Attagene CIS-FACTORIAL HepG2 Assay for human T-Cell-Factor with beta-catenin (TCF/b-cat) (AID 2282965; active means hit-call score of the fitted dose curve at least 0.9, where 1 is the maximum; inactive means score below 0.9); details: HepG2 TCF/beta-catenin cis-reporter transcription, actives raise or lower the signal
# Method in brief: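 HepG2 cells transiently transfected with multiple cis-promoter-regulated reporter transcription units, so endogenous transcription factor activity is measured. Reporter mRNA read 24 hours after dosing by RT-PCR, fluorescent labelling and capillary electrophoresis; bidirectional fitting against DMSO.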
# [2] = ATG_TGFb_CIS: Attagene CIS-FACTORIAL HepG2 Assay for human Transforming Growth Factor (TGF) (AID 2282967; active means hit-call score of the fitted dose curve at least 0.9, where 1 is the maximum; inactive means score below 0.9); details: HepG2 Attagene CIS TGFb reporter, mRNA transcription; actives raise or lower the signal
# Method in brief: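 Transcript-level reporter readout: HepG2 transfectants, 24 h exposure, RNA to cDNA, reporter-specific PCR, fluorescent primer extension, capillary sizing against ROX standards. Gain- or loss-of-signal relative to DMSO.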
# [3] = ATG_VDRE_CIS: Attagene CIS-FACTORIAL HepG2 Assay for human Vitamin D Receptor Element (VDRE) (AID 2282968; active means hit-call score of the fitted dose curve at least 0.9, where 1 is the maximum; inactive means score below 0.9); details: HepG2 VDRE cis-reporter transcription, actives raise or lower the signal
# Method in brief: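 Transfected HepG2 reporter cells, chemical treatment 24 h. RNA isolated, cDNA amplified with reporter-specific primers, products analysed by capillary electrophoresis. Endpoint fitted in both directions versus DMSO.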
# [4] = target: Nuclear receptor subfamily 1 group I member 3 (Homo sapiens) (UniProt Q14994); assay: ATG_CAR_TRANS: Attagene TRANS-FACTORIAL HepG2 Assay for human Constitutive Androstane Receptor (CAR) (AID 2282969); details: HepG2 Attagene TRANS-FACTORIAL CAR reporter;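 further: activators raise reporter mRNA above DMSO so AC50 marks induction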
# Method in brief: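 Steps: transient transfection of HepG2 with multiple GAL4-UAS reporter units; 24 h compound incubation; RNA isolation, RT-PCR, 6-FAM primer extension, HpaI digest; capillary electrophoresis. Gain-of-signal relative to DMSO negative control.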
# [5] = target: Estrogen receptor (Homo sapiens) (UniProt P03372); assay: ATG_ERa_TRANS: Attagene TRANS-FACTORIAL HepG2 Assay for human Estrogen Receptor alpha (ERa) (AID 2282970); details: HepG2 Attagene TRANS ERa GAL4 reporter, mRNA
# Method in brief: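 Gal4-fusion ERa transactivation, measured as reporter transcript level in transiently transfected HepG2 cells. Exposure 24 h; RT-PCR plus capillary electrophoresis with fluorescence detection.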
# [6] = target: Steroid hormone receptor ERR1 (Homo sapiens) (UniProt P11474); assay: ATG_ERRa_TRANS: Attagene TRANS-FACTORIAL HepG2 Assay for human Estrogen-Related Receptor alpha (ERRa) (AID 2282971); details: HepG2 Attagene TRANS reporter, ERRa transactivation
# Method in brief: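 HepG2 cells transiently transfected with GAL4-UAS reporter units and chimeric NR-Gal4 constructs; after 24 hour compound incubation, reporter mRNA quantified by RT-PCR, fluorescent labelling and capillary electrophoresis, gain of signal versus DMSO.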
# [7] = target: X-box-binding protein 1 (Homo sapiens) (UniProt P17861); assay: ATG_Xbp1_CIS: Attagene CIS-FACTORIAL HepG2 Assay for human X-box Binding Protein 1 (XBP1) (AID 2282972; active means hit-call score of the fitted dose curve at least 0.9, where 1 is the maximum; inactive means score below 0.9); details: HepG2 XBP1 cis-element reporter, Attagene multiplex; actives raise or lower the signal
# Method in brief: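 Changes in reporter transcript abundance, read by RT-PCR and capillary electrophoresis, reflect endogenous transcription factor activity. Transfected HepG2 cells received compound for 24 hours; DMSO defined baseline for bidirectional analysis.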
# [8] = ATG_M_19_TRANS: Attagene TRANS-FACTORIAL HepG2 Assay for M19 Transcription Factor (Internal Marker) (AID 2282974); details: HepG2 Attagene TRANS-FACTORIAL M19 internal marker reporter
# Method in brief: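 Gain-of-signal in reporter mRNA, relative to DMSO, was scored from capillary electrophoresis fluorescence. HepG2 cells carried transiently transfected multiple reporter transcription units and were incubated with test chemicals for 24 h.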
# [9] = ATG_GAL4_TRANS: Attagene TRANS-FACTORIAL HepG2 Assay for GAL4 (Internal Marker) (AID 2282976); details: HepG2 Attagene TRANS GAL4 internal marker reporter
# Method in brief: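 Background-control readout: GAL4-UAS reporter transcript in transiently transfected HepG2 cells after 24 h compound exposure. Measured by RT-PCR, 6-FAM primer extension, HpaI digest and capillary electrophoresis; gain-of-signal fit versus DMSO.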
# [10] = target: Hepatocyte nuclear factor 4-alpha (Homo sapiens) (UniProt P41235); assay: ATG_HNF4a_TRANS: Attagene TRANS-FACTORIAL HepG2 Assay for human Hepatocyte Nuclear Factor 4 alpha (HNF4a) (AID 2282982); details: HepG2 HNF4a transactivation reporter, mRNA readout
# Method in brief: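 Using HepG2 liver cells transfected with GAL4-UAS reporter units, chemical-induced mRNA increases were assessed after 24 hours. Fluorescent RT-PCR fragments were separated by capillary electrophoresis and compared with DMSO negative controls.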
# [11] = target: Nuclear receptor subfamily 4 group A member 2 (Homo sapiens) (UniProt P43354); assay: ATG_NURR1_TRANS: Attagene TRANS-FACTORIAL HepG2 Assay for human Nuclear Receptor Related Protein 1 (NURR1) (AID 2282985); details: HepG2 Attagene TRANS reporter, mRNA readout
# Method in brief: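 Chimeric NR-Gal4 proteins were expressed in human HepG2 cells bearing GAL4-UAS reporter units, and induced reporter mRNA was quantified 24 h post-dosing by RT-PCR and capillary electrophoresis.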
# [12] = target: Transcriptional activator Myb (Homo sapiens) (UniProt P10242); assay: ATG_Myb_CIS: Attagene CIS-FACTORIAL HepG2 Assay for human Myeloblastosis (Myb) Proto-Oncogene Transcription Factor (AID 2282986; active means hit-call score of the fitted dose curve at least 0.9, where 1 is the maximum; inactive means score below 0.9); details: HepG2 Attagene CIS-FACTORIAL Myb reporter transcription; actives raise or lower the signal
# Method in brief: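 Multiplexed cis-reporter system in HepG2: transient transfection, 24 h treatment, mRNA readout by RT-PCR and capillary electrophoresis. Both increases and decreases are scored versus DMSO negative control.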
# [13] = target: Oxysterols receptor LXR-alpha (Homo sapiens) (UniProt Q13133); assay: ATG_LXRa_TRANS: Attagene TRANS-FACTORIAL HepG2 Assay for human Liver X Receptor alpha (LXRa) (AID 2282980); details: HepG2 Attagene TRANS reporter, LXRa transactivation
# Method in brief: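 HepG2 cells transiently transfected with GAL4-UAS reporter units for chimeric NR-Gal4 proteins, exposed to chemicals for 24 h. Reporter mRNA quantified by RT-PCR and capillary electrophoresis; gain of signal fitted relative to DMSO.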
# [14] = target: Oxysterols receptor LXR-beta (Homo sapiens) (UniProt P55055); assay: ATG_LXRb_TRANS: Attagene TRANS-FACTORIAL HepG2 Assay for human Liver X Receptor beta (LXRb) (AID 2282981); details: HepG2 Attagene TRANS GAL4-LXRb reporter, mRNA
# Method in brief: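 Liver-derived HepG2 cells transfected with Gal4-responsive reporters were dosed for 24 h. Activation was scored as rise in reporter mRNA, by RT-PCR and capillary electrophoresis, above DMSO baseline.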
# [15] = ATG_M_06_TRANS: Attagene TRANS-FACTORIAL HepG2 Assay for M06 Transcription Factor (Internal Marker) (AID 2282983); details: HepG2 Attagene TRANS M06 internal marker reporter
# Method in brief: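 mRNA levels of a reporter transcript, quantified as FAM fluorescence on capillary electrophoresis, served as readout. HepG2 cells expressing exogenous GAL4-chimera reporter constructs were exposed for 24 h. Gain of signal over DMSO was evaluated.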
# [16] = ATG_M_32_TRANS: Attagene TRANS-FACTORIAL HepG2 Assay for M32 Transcription Factor (Internal Marker) (AID 2282984); details: HepG2 Attagene TRANS M32 internal marker reporter
# Method in brief: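 Fluorescence-detected mRNA induction, HepG2 liver cells, 24 h after dosing. Multiple GAL4-UAS reporter units introduced by transient transfection; background-control endpoint analysed for gain of signal against DMSO.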
# [17] = target: Glucocorticoid receptor (Homo sapiens) (UniProt P04150); assay: ATG_GR_TRANS: Attagene TRANS-FACTORIAL HepG2 Assay for human Glucocorticoid Receptor (GR) (AID 2282978); details: HepG2 Attagene TRANS GR reporter, mRNA transcription;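 further: activators score as hits since higher reporter transcript over DMSO is fitted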
# Method in brief: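 HepG2 transient transfection, multiple reporter units, GAL4-UAS under NR-GAL4 chimera control. 24 h treatment. Reporter mRNA by RT-PCR/CE fluorescence, DMSO as negative control.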
# [18] = target: Estrogen-related receptor gamma (Homo sapiens) (UniProt P62508); assay: ATG_ERRg_TRANS: Attagene TRANS-FACTORIAL HepG2 Assay for human Estrogen-Related Receptor gamma (ERRg) (AID 2282977); details: HepG2 Attagene TRANS reporter, ERRg transactivation;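 further: hits increase reporter signal over DMSO so potencies reflect activators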
# Method in brief: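 Exogenous NR-Gal4 chimera activity was assessed in HepG2 cells bearing transfected GAL4-UAS reporters. After 24 h dosing, total RNA underwent RT-PCR, fluorescent primer extension and HpaI digestion before capillary electrophoresis, with gain of signal scored against DMSO.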
# [19] = target: Bile acid receptor (Homo sapiens) (UniProt Q96RI1); assay: ATG_FXR_TRANS: Attagene TRANS-FACTORIAL HepG2 Assay for Farnesoid X Receptor (FXR) (AID 2282979); details: HepG2 Attagene TRANS FXR-GAL4 reporter transcription;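 further: hits raise reporter mRNA above DMSO so AC50 marks FXR activation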
# Method in brief: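 HepG2 cells were transiently transfected with GAL4-UAS reporters driven by chimeric NR-Gal4 proteins and dosed for 24 h. Reporter mRNA was quantified by RT-PCR, fluorescent labelling, HpaI digestion and capillary electrophoresis, with gain of signal scored versus DMSO.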
# [20] = ATG_TAL_CIS: Attagene CIS-FACTORIAL HepG2 Assay for human TAL Basal Promoter (AID 2282966; active means hit-call score of the fitted dose curve at least 0.9, where 1 is the maximum; inactive means score below 0.9;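 further: background control endpoint measuring basal TAL promoter reporter mRNA not a specific factor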); details: HepG2 Attagene cis-factorial TAL promoter reporter; actives raise or lower the signal
# Method in brief: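 Basal-promoter background-control endpoint from a multiplexed HepG2 reporter panel. Cells were exposed 24 h, then reporter mRNA was read by RT-PCR/CE fluorescence and fitted in both directions relative to DMSO.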
# X-box-binding protein 1 (Homo sapiens), sequence (P17861 whole entry, looked up): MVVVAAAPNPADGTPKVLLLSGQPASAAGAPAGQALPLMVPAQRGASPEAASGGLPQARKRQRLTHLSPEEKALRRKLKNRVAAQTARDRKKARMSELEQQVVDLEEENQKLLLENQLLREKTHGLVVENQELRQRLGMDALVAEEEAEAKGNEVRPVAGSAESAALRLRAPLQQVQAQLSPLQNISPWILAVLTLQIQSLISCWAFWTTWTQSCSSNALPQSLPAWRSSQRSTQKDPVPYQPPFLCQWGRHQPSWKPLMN
# Glucocorticoid receptor (Homo sapiens), sequence (P04150 whole entry, looked up, the tested form may be a part): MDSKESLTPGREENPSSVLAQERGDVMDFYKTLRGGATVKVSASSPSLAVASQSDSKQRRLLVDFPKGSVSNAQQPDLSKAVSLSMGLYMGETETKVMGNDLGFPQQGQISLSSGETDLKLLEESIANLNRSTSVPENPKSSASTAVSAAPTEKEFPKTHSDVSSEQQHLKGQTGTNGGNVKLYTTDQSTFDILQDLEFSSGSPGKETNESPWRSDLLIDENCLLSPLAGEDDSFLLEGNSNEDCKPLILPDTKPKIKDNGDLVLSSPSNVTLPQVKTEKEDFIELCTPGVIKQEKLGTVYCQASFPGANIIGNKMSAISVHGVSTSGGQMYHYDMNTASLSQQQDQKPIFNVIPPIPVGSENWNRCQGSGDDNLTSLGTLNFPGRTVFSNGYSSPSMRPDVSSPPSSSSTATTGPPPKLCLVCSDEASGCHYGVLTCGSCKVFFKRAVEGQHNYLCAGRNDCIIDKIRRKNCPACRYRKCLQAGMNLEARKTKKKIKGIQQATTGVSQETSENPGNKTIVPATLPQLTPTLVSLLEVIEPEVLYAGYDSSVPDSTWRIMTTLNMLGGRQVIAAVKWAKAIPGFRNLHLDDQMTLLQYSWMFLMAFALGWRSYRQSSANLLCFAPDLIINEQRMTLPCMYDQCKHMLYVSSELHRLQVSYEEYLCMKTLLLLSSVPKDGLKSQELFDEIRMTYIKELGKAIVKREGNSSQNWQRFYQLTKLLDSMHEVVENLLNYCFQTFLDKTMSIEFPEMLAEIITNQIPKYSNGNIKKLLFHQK
# Nuclear receptor subfamily 4 group A member 2 (Homo sapiens), sequence (P43354 whole entry, looked up, the tested form may be a part): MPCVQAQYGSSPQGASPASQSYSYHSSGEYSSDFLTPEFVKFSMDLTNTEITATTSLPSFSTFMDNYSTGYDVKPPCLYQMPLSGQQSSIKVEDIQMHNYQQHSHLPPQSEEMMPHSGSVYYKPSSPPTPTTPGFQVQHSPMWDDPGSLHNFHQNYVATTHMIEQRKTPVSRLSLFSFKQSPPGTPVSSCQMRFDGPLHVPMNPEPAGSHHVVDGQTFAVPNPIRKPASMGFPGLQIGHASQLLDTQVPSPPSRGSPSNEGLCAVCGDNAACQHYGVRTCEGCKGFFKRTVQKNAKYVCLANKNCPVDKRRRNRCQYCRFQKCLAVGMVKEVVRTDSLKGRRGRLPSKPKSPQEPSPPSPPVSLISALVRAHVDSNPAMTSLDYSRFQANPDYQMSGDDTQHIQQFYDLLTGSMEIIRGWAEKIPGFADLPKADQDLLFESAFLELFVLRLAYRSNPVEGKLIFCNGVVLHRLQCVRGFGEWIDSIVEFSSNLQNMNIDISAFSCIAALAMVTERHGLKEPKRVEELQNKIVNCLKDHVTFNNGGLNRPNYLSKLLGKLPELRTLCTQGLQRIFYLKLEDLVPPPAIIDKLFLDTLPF
# Estrogen-related receptor gamma (Homo sapiens), sequence (P62508 whole entry, looked up, the tested form may be a part): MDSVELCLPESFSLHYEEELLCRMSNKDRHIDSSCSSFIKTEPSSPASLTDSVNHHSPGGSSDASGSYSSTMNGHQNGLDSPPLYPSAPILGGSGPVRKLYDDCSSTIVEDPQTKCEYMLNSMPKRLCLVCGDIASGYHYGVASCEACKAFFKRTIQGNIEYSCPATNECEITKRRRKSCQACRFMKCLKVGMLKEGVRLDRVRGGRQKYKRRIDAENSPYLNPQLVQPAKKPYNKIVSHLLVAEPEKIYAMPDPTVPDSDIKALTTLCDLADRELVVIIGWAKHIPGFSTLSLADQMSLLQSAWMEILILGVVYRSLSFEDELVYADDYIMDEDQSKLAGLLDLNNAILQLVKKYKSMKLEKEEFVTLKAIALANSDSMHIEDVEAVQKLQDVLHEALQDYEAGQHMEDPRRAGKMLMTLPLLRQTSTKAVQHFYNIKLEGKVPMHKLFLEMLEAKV
# Oxysterols receptor LXR-beta (Homo sapiens), sequence (P55055 whole entry, looked up, the tested form may be a part): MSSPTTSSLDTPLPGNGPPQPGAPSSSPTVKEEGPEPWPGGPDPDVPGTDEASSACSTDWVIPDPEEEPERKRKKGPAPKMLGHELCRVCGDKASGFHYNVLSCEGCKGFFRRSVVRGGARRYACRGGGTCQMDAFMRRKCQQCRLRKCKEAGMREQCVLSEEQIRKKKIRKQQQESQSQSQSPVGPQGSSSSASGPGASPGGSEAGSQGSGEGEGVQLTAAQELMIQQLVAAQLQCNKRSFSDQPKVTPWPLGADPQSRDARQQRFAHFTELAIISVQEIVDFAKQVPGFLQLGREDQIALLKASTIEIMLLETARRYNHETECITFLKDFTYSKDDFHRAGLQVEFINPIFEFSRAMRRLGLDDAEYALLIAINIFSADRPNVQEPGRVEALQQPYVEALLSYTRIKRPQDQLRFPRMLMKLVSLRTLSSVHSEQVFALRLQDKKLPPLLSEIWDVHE
# Oxysterols receptor LXR-alpha (Homo sapiens), sequence (Q13133 whole entry, looked up, the tested form may be a part): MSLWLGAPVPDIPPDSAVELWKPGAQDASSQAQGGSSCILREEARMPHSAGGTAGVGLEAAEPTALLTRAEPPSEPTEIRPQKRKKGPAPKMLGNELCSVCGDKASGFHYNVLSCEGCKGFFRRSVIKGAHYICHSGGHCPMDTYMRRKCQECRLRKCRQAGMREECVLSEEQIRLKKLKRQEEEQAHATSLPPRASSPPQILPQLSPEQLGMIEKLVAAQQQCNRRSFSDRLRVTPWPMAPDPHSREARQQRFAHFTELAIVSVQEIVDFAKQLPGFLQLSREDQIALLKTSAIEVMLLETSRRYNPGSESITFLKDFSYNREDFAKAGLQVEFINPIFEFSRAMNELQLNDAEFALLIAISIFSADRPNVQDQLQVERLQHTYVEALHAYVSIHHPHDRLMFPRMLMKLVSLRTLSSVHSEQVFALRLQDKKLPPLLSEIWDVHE
# Transcriptional activator Myb (Homo sapiens), sequence (P10242 whole entry, looked up): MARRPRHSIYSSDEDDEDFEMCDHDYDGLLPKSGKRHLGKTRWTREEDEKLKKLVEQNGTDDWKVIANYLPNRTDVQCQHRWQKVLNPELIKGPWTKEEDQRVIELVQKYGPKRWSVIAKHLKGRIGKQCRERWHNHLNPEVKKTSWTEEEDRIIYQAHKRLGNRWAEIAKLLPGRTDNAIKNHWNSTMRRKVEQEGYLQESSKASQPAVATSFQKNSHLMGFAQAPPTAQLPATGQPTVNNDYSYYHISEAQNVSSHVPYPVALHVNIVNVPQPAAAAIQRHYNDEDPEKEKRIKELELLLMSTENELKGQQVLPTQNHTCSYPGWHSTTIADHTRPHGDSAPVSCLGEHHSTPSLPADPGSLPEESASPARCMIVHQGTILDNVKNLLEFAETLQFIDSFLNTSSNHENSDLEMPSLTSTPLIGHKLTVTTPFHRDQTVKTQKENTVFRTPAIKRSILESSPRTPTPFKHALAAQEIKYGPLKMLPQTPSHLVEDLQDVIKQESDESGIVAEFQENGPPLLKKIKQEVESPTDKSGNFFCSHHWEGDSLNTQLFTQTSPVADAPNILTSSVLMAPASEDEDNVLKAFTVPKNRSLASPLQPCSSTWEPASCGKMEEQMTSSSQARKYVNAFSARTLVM
# Estrogen receptor (Homo sapiens), sequence (P03372 whole entry, looked up, the tested form may be a part): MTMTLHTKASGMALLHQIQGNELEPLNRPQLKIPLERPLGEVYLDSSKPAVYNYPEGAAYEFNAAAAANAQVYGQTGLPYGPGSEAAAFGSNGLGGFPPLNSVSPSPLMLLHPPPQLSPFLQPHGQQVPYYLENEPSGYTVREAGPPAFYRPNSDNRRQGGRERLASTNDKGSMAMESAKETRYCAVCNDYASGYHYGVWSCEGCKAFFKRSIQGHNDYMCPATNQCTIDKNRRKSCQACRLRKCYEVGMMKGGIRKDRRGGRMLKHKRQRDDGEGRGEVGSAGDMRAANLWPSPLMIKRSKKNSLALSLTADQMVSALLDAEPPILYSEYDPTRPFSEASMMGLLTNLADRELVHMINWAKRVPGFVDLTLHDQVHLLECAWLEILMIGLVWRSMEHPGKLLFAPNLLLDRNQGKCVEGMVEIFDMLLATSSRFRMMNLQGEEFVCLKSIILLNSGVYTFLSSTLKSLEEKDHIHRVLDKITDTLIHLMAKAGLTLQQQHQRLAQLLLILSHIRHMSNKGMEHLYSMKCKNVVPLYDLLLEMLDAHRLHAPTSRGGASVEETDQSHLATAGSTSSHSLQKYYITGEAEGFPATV
# Hepatocyte nuclear factor 4-alpha (Homo sapiens), sequence (P41235 whole entry, looked up, the tested form may be a part): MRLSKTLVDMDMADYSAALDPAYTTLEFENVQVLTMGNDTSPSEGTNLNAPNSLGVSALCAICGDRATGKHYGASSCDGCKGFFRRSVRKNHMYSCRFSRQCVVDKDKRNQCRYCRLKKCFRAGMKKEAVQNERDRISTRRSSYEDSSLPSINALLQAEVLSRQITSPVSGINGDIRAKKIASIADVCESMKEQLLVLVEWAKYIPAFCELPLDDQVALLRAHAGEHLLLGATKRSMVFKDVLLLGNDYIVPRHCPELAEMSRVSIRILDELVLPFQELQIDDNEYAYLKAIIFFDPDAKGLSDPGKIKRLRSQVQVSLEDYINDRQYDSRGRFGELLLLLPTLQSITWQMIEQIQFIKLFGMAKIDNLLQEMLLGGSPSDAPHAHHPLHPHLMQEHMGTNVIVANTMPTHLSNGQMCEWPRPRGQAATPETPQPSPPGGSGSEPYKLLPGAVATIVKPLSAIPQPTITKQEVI
compound,measurement,setting,value
CC/C=C\CCOC(=O)c1ccccc1O,outcome,[1],inactive
same,outcome,[2],inactive
same,outcome,[3],inactive
same,outcome,[4],inactive
same,outcome,[5],inactive
same,outcome,[6],inactive
same,outcome,[7],inactive
same,outcome,[8],inactive
same,outcome,[9],inactive
same,outcome,[10],inactive
same,outcome,[11],inactive
same,outcome,[12],inactive
COC(Cc1ccccc1)OC,outcome,[1],inactive
same,outcome,[3],inactive
same,outcome,[4],inactive
same,outcome,[5],inactive
same,outcome,[7],inactive
same,outcome,[8],inactive
same,outcome,[13],inactive
same,outcome,[14],inactive
same,outcome,[10],inactive
same,outcome,[15],inactive
same,outcome,[16],inactive
same,outcome,[11],inactive
same,outcome,[12],inactive
CC(=O)OC1CCCCC1C(C)(C)C (stereo unspecified),outcome,[1],inactive
same,outcome,[2],inactive
same,outcome,[3],inactive
same,outcome,[4],inactive
same,outcome,[5],inactive
same,outcome,[7],inactive
same,outcome,[8],inactive
same,outcome,[9],inactive
same,outcome,[17],inactive
same,outcome,[14],inactive
same,outcome,[11],inactive
same,outcome,[12],inactive
CCN(CC)c1cccc(C)c1,outcome,[1],inactive
same,outcome,[2],inactive
same,outcome,[3],inactive
same,outcome,[5],inactive
same,outcome,[6],inactive
same,outcome,[7],inactive
same,outcome,[8],inactive
same,outcome,[9],inactive
same,outcome,[18],inactive
same,outcome,[17],inactive
same,outcome,[13],inactive
same,outcome,[14],inactive
same,outcome,[10],inactive
same,outcome,[16],inactive
same,outcome,[11],inactive
same,outcome,[12],inactive
CCCCCCO,outcome,[1],inactive
same,outcome,[3],inactive
same,outcome,[5],inactive
same,outcome,[7],inactive
same,outcome,[14],inactive
same,outcome,[10],inactive
same,outcome,[15],inactive
same,outcome,[11],inactive
same,outcome,[12],inactive
CCOB(OCC)OCC,outcome,[1],inactive
same,outcome,[2],inactive
same,outcome,[7],inactive
same,outcome,[8],inactive
same,outcome,[19],inactive
CC(C)c1cccc(C(C)C)c1N,outcome,[20],inactive
same,outcome,[2],inactive
same,outcome,[3],inactive
same,outcome,[4],inactive
same,outcome,[5],inactive
same,outcome,[7],inactive
same,outcome,[8],inactive
same,outcome,[9],inactive
same,outcome,[18],inactive
same,outcome,[17],inactive
same,outcome,[13],inactive
same,outcome,[14],inactive
same,outcome,[10],inactive
same,outcome,[15],inactive
same,outcome,[16],inactive
same,outcome,[11],inactive
CC(C)(c1ccccc1)c1ccc(Nc2ccc(C(C)(C)c3ccccc3)cc2)cc1,outcome,[20],inactive
same,outcome,[5],inactive
same,outcome,[7],inactive
same,outcome,[18],inactive
same,outcome,[17],inactive
same,outcome,[13],inactive
same,outcome,[14],inactive
same,outcome,[11],inactive
same,outcome,[12],inactive
C=Cc1ccc(OC(C)=O)cc1,outcome,[2],inactive
same,outcome,[3],inactive
same,AC50,[5],31.6 µM (active)
same,AC50,[7],53.7 µM (active)
same,outcome,[8],inactive
same,outcome,[18],inactive
same,outcome,[10],inactive
same,outcome,[15],inactive
same,outcome,[16],inactive
same,outcome,[11],inactive
same,outcome,[12],inactive
COC(=O)c1ccccc1C,outcome,[20],inactive
same,outcome,[2],inactive
same,outcome,[7],inactive
same,outcome,[10],inactive
same,outcome,[11],inactive
same,outcome,[12],inactive
CCCCCCCCCC(C)=O,outcome,[20],inactive
same,outcome,[2],inactive
same,outcome,[3],inactive
same,outcome,[5],inactive
same,outcome,[7],inactive
same,outcome,[8],inactive
same,outcome,[9],inactive
same,outcome,[17],inactive
same,outcome,[13],inactive
same,outcome,[14],inactive
same,outcome,[16],inactive
same,outcome,[11],inactive
same,outcome,[12],inactive
O=C(O)/C=C/c1ccccc1,outcome,[20],inactive
same,outcome,[2],inactive
same,AC50,[5],61.7 µM (active)
same,outcome,[7],inactive
same,outcome,[9],inactive
same,outcome,[15],inactive
same,outcome,[16],inactive
same,outcome,[11],inactive
same,outcome,[12],inactive

# Source: PubChem BioAssay (EPA / NIEHS)
